Active and inactive are the calls of the source. Calls follow the shape of the full dose curve. Numbered stars: 1 amine (or outer) side, 2 acyl side, 3 side chain; on linkers, the order of the positions; unused ones are H or OH. Bridge positions count the residues as written; N and C are the ends. Square brackets hold non-standard residues; d marks the D form. Peptide text beside a SMILES is read from it. I, II: the chains in the order shown. Actinocin(9to1) = Cc1c2oc3c(C)ccc(C(=O)[*:1])c3nc-2c(C(=O)[*:2])c(N)c1=O; NMeV = CN[CH](C(=O)O)C(C)C; Orn = NCCC[C@H](N)C(=O)O; Sar = CNCC(=O)O
test: qHTS profiling of Chloroquine Analogs as inhibitors of Plasmodium falciparum (3D7) proliferation; conditions: activity change, negative = inhibition: at 28.7 µM (top of the series) unless noted
Text: Plasmodium falciparum is a virulent malarial parasite that kills 1-2 million people worldwide each year. Transmitted by mosquitoes, the sporozoite form of the parasite enters the blood stream to infect hepatocytes, where they become merozoites that infect red blood cells (erythrocytes). Within erythrocytes, merozoites begin a […] cycle of growth and division, after which the parasite is released to infect new red blood cells. Gametocytes, which form within erythrocytes as well, circulate in the bloodstream and are ingested by the mosquito, thereby completing the life cycle. To profile malarial isolates for differential chemical responses and to identify inhibitors of malarial growth, an assay that measures P. falciparum growth and replication within erythrocytes was employed. This assay uses a DNA binding fluorescent dye (SYBR Green) to detect parasite DNA following cell lysis. Because mature erythrocytes lack DNA, only Plasmodium-derived DNA is detected.
The SYBR Green viability assay was adapted from a method described previously (Plouffe et al., 2008). For screening 3 ul culture medium was dispensed into 1536 well black clear bottom plates (Aurora Biotechnologies) using a Multidrop Combi (Thermo Fisher Scientific Inc.), 23 nL compounds in DMSO were added by a pin tool (Kalypsys), and 5 ul of erythrocytes infected with P. falciparum (0.3% parasitemia, 2.5% hematocrit final concentration) were added. The plates were incubated at 37 C in a humidified incubator in 5% CO2 for 72 h, and 2 ul lysis buffer (20 mM Tris HCl, 10 mM EDTA, 0.16% saponin, 1.6% triton X, 10X SYBR Green I supplied as 10,000X […] by Invitrogen) was added to each well. The plates were mixed for 25 sec with gentle shaking and incubated overnight at room temperature in the dark. The following morning, fluorescence intensity at 485(14) nm excitation and 535(25) nm emission wavelengths was measured on an EnVision (Perkin Elmer) plate reader. Plate reads were normalized relative to the control inhibitor (0.29 uM artemisinin) and vehicle (DMSO) wells present on each plate and then corrected by an algorithm using vehicle-only control plates at the beginning and end of the compound plate stack.

Row | Structure (SMILES) | activity change, negative = inhibition | Potency
1 | C[N+]1(C)CCC(=C(c2ccccc2)c2ccccc2)CC1 | -94.2% [at 14.2 µM] | 
2 | CC(C)C[C@@H]1NC(=O)[C@H](CCCN)NC(=O)[C@H](C(C)C)NC(=O)[C@@H]2CCCN2C(=O)[C@@H](Cc2ccccc2)NC(=O)[C@H](CC(C)C)NC(=O)[C@H](CCCN)NC(=O)[C@H](C(C)C)NC(=O)[C@@H]2CCCN2C(=O)[C@@H](Cc2ccccc2)NC1=O (cyclo(V[Orn]L[dF]PV[Orn]L[dF]P)) | -102% | 
3 | C=Cc1c(C)c2cc3nc(cc4[nH]c(cc5nc(cc1[nH]2)C(C)=C5CCC(=O)OC)c(CCC(=O)O)c4C)[C@@]1(C)C3=CC=C(C(=O)OC)[C@H]1C(=O)OC | 179% [at 14.2 µM] (inactive) | 
4 | Cc1oncc1C(=O)Nc1ccc(C(F)(F)F)cc1 | 171% (inactive) | 
5 | C[C@H]1Cc2c([nH]c3cc(Cl)c(F)cc23)[C@@]2(N1)C(=O)Nc1ccc(Cl)cc12 | -101% | 
6 | OB1OCc2cc(F)ccc21 | 198% (inactive) | 
7 | C#C[C@]1(O)CC[C@@H]2[C@H]3CCC4=CC(=O)CC[C@H]4[C@H]3C(=C)C[C@@]21CC | 177% (inactive) | 
8 | C[C@H]1c2cccc(O)c2C(O)=C2C(=O)[C@]3(O)C(O)=C(C(N)=O)C(=O)[C@@H](N(C)C)[C@@H]3[C@@H](O)[C@@H]21 |  | 8410 nM (active)
9 | COc1ccc2nc3cc(Cl)ccc3c(Nc3cc(CN4CCCC4)c(O)c(CN4CCCC4)c3)c2n1 | -101% | 
10 | C[C@H]1[C@@H](OC(=O)CCC(=O)O)O[C@@H]2OC3(C)CC[C@H]4[C@H](C)CC[C@@H]1[C@@]24OO3 | -101% | 
11 | CSc1cccc(NC(=O)CC[C@H]2O[C@@H]3O[C@]4(C)CC[C@H]5[C@H](C)CC[C@@H]([C@@H]2C)[C@@]35OO4)c1 |  | 21.1 nM (active)
12 | CC(C)(C)c1cc(O)c(CN)c(C(C)(C)C)c1 |  | 168 nM (active)
13 | Cc1c2oc3c(C)ccc(C(=O)NC4C(=O)NC(C(C)C)C(=O)N5CCCC5C(=O)N(C)CC(=O)N(C)C(C(C)C)C(=O)OC4C)c3nc-2c(C(=O)NC2C(=O)NC(C(C)C)C(=O)N3CCCC3C(=O)N(C)CC(=O)N(C)C(C(C)C)C(=O)OC2C)c(N)c1=O (configuration not stated) (I: TVP[Sar][NMeV] / II: TVP[Sar][NMeV]; ester I:1-I:C, II:1-II:C; linker I:N-II:N via Actinocin(9to1); configuration not given here) |  | 2.1 nM (active)
14 | CC(=O)O[C@@]12CO[C@@H]1C[C@H](O)[C@@]1(C)C(=O)[C@H](O)C3=C(C)[C@@H](OC(=O)[C@H](O)[C@@H](NC(=O)OC(C)(C)C)c4ccccc4)C[C@@](O)([C@@H](OC(=O)c4ccccc4)[C@H]21)C3(C)C | 177% (inactive) | 
15 | NC(=NCc1ccccc1)NC(=O)c1nc(Cl)c(N)nc1N | -99.4% | 
16 | C/C(=C\c1csc(C)n1)[C@@H]1C[C@@H]2O[C@]2(C)CCC[C@H](C)[C@H](O)[C@@H](C)C(=O)C(C)(C)[C@@H](O)CC(=O)O1 | 35.6% (inactive) | 
17 | COc1cc2c(Nc3ccc(NC(=O)c4ccccc4)cc3)ncnc2cc1OCCCN1CCOCC1 | -100% | 
18 | COC(=O)C1C2CC3c4[nH]c5cc(OC)ccc5c4CCN3CC2CC(OC(=O)c2cc(OC)c(OC)c(OC)c2)C1OC (configuration not stated) | -101% [at 57.5 µM] | 
19 | O[C@H](c1cc(C(F)(F)F)nc2c(C(F)(F)F)cccc12)[C@H]1CCCCN1 | 193% [at 14.2 µM] (inactive) | 

Row | Structure (SMILES) | activity change, negative = inhibition | Potency
20 | C[C@@H]1Cc2c([nH]c3cc(Cl)c(F)cc23)[C@]2(N1)C(=O)Nc1ccc(Cl)cc12 | -101% | 
21 | CC[C@@H](C)[C@H]1O[C@]2(CC[C@H]1C)C[C@@H]1C[C@@H](CC=C(C)[C@@H](O[C@H]3C[C@H](OC)[C@@H](O[C@H]4C[C@H](OC)[C@@H](O)[C@H](C)O4)[C@H](C)O3)[C@@H](C)C=CC=C3CO[C@@H]4[C@H](O)C(C)=C[C@@H](C(=O)O1)[C@]34O)O2 | -99.9% | 
22 | CCCC[C@@H]1C[C@@H](C(=O)NC([C@H](C)Cl)[C@H]2O[C@H](S)[C@H](O)[C@@H](O)[C@@H]2O)N(C)C1 (some centres not stated) | -71.5% (inactive) | 
23 | Oc1cc(Cl)ccc1Oc1ccc(Cl)cc1Cl |  | 1880 nM (active)
24 | CN(C)c1ccc2nc3ccc(=[N+](C)C)cc-3sc2c1 |  | 4.3 nM (active)
25 | CCc1ccc(OCc2ccccc2C(=O)Nc2ccc3nc(C)cc(N)c3c2)cc1 | -101% | 
26 | CC(CNC1CCCCC1)OC(=O)c1ccccc1 (configuration not stated) | 9.78% [at 14.2 µM] (inactive) | 
27 | CCCCN(CCCC)CCC(O)c1cc2c(Cl)cc(Cl)cc2c2cc(C(F)(F)F)ccc12 (configuration not stated) |  | 5.1 nM (active)
28 | O=C(O)c1cn(C2CC2)c2cc(N3CCNCC3)c(F)cc2c1=O | -11.8% (inactive) | 
29 | CCCC(=O)O[C@]1(C(=O)CCl)[C@H](C)C[C@@H]2[C@H]3CCC4=CC(=O)C=C[C@]4(C)[C@@]3(F)C(=O)C[C@@]21C | -101% | 
30 | CCN(CC)CCCC(C)Nc1ccnc2cc(Cl)ccc12 (configuration not stated) | -99% | 
31 | COc1ncnc(NS(=O)(=O)c2ccc(N)cc2)c1OC |  | 1500 nM (active)
32 | C[C@@H]1[C@@H](CC(C[C@H]2O[C@@H]3O[C@]4(C)CC[C@@H]5[C@H](C)CC[C@@H]([C@H]2C)[C@@]35OO4)C(=O)NCc2ccc(F)cc2)O[C@@H]2O[C@]3(C)CC[C@H]4[C@H](C)CC[C@@H]1[C@@]24OO3 (some centres not stated) | -101% | 
33 | CO[C@H]1O[C@@H]2O[C@@]3(C)CC[C@@H]4[C@@H](C)CC[C@@H]([C@H]1C)[C@@]24OO3 | 167% (inactive) | 
34 | CN1C[C@H](C(=O)N[C@]2(C)O[C@@]3(O)[C@@H]4CCCN4C(=O)[C@H](Cc4ccccc4)N3C2=O)C[C@@H]2c3cccc4[nH]cc(c34)C[C@H]21 |  | 530 nM (active)
35 | Cc1nc2c(C#N)cccc2n1-c1ccc(C(=O)NC2CC2)s1 | -100% | 
36 | CN1CC[C@H](CN2c3ccccc3Sc3ccccc32)C1 | -79.7% (inactive) | 
37 | Cc1cccc(C)c1NC(=O)C(C)N (configuration not stated) | -9.46% [at 14.2 µM] (inactive) | 
